For one experiment, the target named is Albumin (Bos taurus) (UniProt P02769). Kind of experiment: bovine serum albumin binders on microarray, profiling panel, artefact control for SMM control protein annotation, biochemical, small-molecule microarray, Alexa647 label, 635/667 nm fluorescence (AID 1118).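 Also: score merges 667 nm emission intensity and signal-to-noise per printed compound spot.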 To be noted: BSA-A647 binding, fluorescence 635 nm, higher = more signal.
Experiment [1] in a line: small-molecule microarray binders of probe aXIP, primary screen, biochemical, NeuroSMM set, 635/667 nm fluorescence (AID 1119).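 Also: probe is the protein aXip251-270 applied at 1 µg/mL to compound-printed slides; binding of probe to printed compounds measured as 667 nm fluorescence plus signal to noise.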 To be noted: higher = more signal, called active from +8 up or from −8 down.
Experiment [2] is described as follows: small-molecule binders of probe aNOTCH3, primary screen, biochemical, small-molecule microarray, 635/667 nm fluorescence (AID 1120).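 Also: probe is a biotin-tagged antibody raised against NOTCH3 rather than NOTCH3 protein; score merges spot fluorescence near 667 nm with spot signal to noise.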 Particulars: higher = more signal.
Experiment [3] in a line: small-molecule binders of probe aNOTCH2, primary screen, biochemical, small-molecule microarray, 635/667 nm fluorescence (AID 1121).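 Also: score merges feature fluorescence read at 667 nm with its signal to noise.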 Particulars: higher = more signal.
For experiment [4], the target named is Carbonic anhydrase 2 (Homo sapiens) (UniProt P00918). The experiment is described as follows: CAII small-molecule binders, profiling panel, biochemical, small-molecule microarray, Alexa647-labelled CAII (AID 1122). To be noted: CAII-A647 binding fluorescence, higher = more signal.
Experiment [5] can be described thus: COS7 lysate on small-molecule microarray, probe aHis, 635 nm (AID 1123).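 Also: z-score combines 667nm fluorescence intensity with signal-to-noise per printed compound spot.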 To be noted: COS7 cell lysate, fluorescence, higher = more signal.
Experiment [6] can be described thus: compound binding in COS7 lysate, probe aLAP1, primary screen, cell lysate, small-molecule microarray (AID 1124).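 Also: lysate comes from COS7 cells expressing LAP1 and is applied at 0.3 µg/mL; score merges spot fluorescence near 667 nm with signal-to-noise over triplicate slides.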 To be noted: probe aLAP1, fluorescence, higher = more signal.
A further experiment has as its system Sam68 (KHDRBS1). The experiment is described as follows: Sam68 small-molecule binders, primary screen, biochemical, small-molecule microarray, 635 nm fluorescence (AID 1125).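 Also: score merges 667 nm channel intensity with signal to noise over triplicate slides.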 Particulars: small-molecule microarray binding, higher = more signal.
The subject of experiment [7] is Chordin-like protein 2 (CHRDL2). The experiment is described as follows: CHRDL2 small-molecule binders, primary screen, biochemical, small-molecule microarray, 635 nm fluorescence (AID 1126).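 Also: printed compound slides probed with Chrdl2 protein at 4 µg/mL for 1 h at 4 C; score merges 667 nm emission intensity with signal to noise over three replicate slides.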 To be noted: small-molecule microarray binding, fluorescence 635 nm; higher = more signal.
Experiment [8] addresses Concanavalin-A (Canavalia ensiformis) (UniProt P02866). Kind of experiment: ConA small-molecule binders, primary screen, artefact control for SMM control protein annotation, biochemical, small-molecule microarray, Alexa647 label, 635 nm (AID 1127).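 Also: z combines 667 nm emission intensity with signal-to-noise across three replicate slides.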 To be noted: ConA-A647 binding fluorescence, higher = more signal.
Experiment [9] in a line: anti-His antibody binders, primary screen, artefact control for SMM control protein annotation, biochemical, small-molecule microarray, 635 nm fluorescence (AID 1128).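 Also: score merges feature fluorescence with signal-to-noise for each printed compound spot.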 Particulars: anti-His Alexa647 antibody binding, higher = more signal.
Experiment [10] concerns Human papillomavirus type 1a E7 protein (residues 1-88). Kind of experiment: HPV1a E7 small-molecule binders, primary screen, biochemical, small-molecule microarray, residues 1-88, 635 nm (AID 1129). Particulars: small-molecule microarray binding, fluorescence 635 nm; higher = more signal.
For experiment [11], the target named is Focal adhesion kinase 1 (Homo sapiens) (UniProt Q05397). Kind of experiment: small-molecule microarray binders of FAK, primary screen, biochemical, 635/667 nm fluorescence, BSA, DTT (AID 1130).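 Also: composite of spot emission at 667 nm and signal to noise over triplicate slides.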 Particulars: PTK2 binding, 635 nm fluorescence, higher = more signal.
Focal adhesion kinase 1 (Homo sapiens), sequence (Q05397 whole entry, looked up): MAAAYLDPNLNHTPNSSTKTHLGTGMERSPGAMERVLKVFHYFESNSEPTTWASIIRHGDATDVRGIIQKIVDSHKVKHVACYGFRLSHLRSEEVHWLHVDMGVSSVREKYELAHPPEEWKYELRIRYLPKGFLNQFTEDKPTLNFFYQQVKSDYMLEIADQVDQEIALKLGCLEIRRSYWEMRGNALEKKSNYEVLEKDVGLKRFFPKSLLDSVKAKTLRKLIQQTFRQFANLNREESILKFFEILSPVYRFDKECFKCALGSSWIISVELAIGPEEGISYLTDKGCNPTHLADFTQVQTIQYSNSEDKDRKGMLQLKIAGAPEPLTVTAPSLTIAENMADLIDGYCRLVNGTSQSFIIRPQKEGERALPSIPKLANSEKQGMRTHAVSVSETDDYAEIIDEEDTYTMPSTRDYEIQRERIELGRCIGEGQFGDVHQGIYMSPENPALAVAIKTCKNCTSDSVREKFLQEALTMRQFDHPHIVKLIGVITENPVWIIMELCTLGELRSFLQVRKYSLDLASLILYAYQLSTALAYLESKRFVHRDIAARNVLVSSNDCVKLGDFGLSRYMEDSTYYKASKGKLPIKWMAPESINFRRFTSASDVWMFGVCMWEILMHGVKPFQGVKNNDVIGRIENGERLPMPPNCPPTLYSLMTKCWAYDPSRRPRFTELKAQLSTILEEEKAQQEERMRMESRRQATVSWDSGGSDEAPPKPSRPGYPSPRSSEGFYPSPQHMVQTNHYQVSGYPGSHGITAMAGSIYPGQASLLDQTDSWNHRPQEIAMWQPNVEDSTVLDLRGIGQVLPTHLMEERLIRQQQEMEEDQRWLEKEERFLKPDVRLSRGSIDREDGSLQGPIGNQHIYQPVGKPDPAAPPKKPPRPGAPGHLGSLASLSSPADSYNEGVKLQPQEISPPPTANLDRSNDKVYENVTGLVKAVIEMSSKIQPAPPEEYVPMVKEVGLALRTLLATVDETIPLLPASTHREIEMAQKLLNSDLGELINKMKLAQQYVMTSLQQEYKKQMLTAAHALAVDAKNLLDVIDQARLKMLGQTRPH
Experiment [12] deals with Fibrinogen (Alexa647-labelled). Kind of experiment: fibrinogen binders on compound microarrays, profiling panel, artefact control for SMM control-protein annotation, biochemical, small-molecule microarray, 635/667 nm fluorescence (AID 1131).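 Also: z-score merges 667 nm fluorescence with per-spot signal-to-noise over triplicate slides.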 To be noted: fibrinogen-A647 binding fluorescence, higher = more signal.
Experiment [13] deals with Follistatin (Homo sapiens) (UniProt P19883). The experiment is described as follows: follistatin binders on small-molecule microarrays, primary screen, biochemical, small-molecule microarray, 635/667 nm fluorescence (AID 1132). To be noted: FST binding, 635 nm fluorescence, higher = more signal.
Follistatin (Homo sapiens), sequence (P19883 whole entry, looked up): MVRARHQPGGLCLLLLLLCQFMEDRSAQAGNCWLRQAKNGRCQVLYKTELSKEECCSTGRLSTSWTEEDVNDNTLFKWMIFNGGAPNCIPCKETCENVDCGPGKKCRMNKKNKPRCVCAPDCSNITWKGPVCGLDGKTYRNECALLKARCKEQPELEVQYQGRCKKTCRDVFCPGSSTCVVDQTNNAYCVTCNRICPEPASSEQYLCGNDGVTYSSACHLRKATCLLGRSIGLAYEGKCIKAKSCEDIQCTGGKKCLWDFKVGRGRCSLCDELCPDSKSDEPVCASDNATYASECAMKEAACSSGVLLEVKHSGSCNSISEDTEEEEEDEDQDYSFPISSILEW
In experiment [14] the target is Fibroblast growth factor 2 (Homo sapiens) (UniProt P09038). The experiment is described as follows: FGF2 binders on small-molecule microarrays, primary screen, biochemical, small-molecule microarray, 635/667 nm fluorescence (AID 1133). Particulars: small-molecule microarray binding, FGF2, fluorescence 635/667; higher = more signal.
Fibroblast growth factor 2 (Homo sapiens), sequence (P09038 whole entry, looked up): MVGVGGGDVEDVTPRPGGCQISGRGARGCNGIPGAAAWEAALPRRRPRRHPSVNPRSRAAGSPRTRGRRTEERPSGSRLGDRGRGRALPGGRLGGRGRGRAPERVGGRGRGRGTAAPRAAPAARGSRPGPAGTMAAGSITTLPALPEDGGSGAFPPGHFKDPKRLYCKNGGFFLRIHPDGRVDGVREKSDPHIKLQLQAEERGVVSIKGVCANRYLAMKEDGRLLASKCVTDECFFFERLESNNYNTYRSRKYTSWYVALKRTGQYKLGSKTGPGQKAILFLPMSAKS
Experiment [15] in a line: mitochondrial membrane potential change in A549 cells, profiling panel, cell-based, JC-1 fluorescence, basal, 24 h, 100 nL (AID 1138).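 Also: A549 lung adenocarcinoma cells under basal conditions with no added stimulus; test concentration not given here.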 Particulars: higher = more signal.
The test system of the next experiment is Lefty1. Kind of experiment: Lefty1 binders on small-molecule microarrays, primary screen, biochemical, small-molecule microarray, 635/667 nm fluorescence (AID 1139). Particulars: small-molecule microarray binding, fluorescence 635/667; higher = more signal.
Experiment [16] concerns wheat germ agglutinin (Triticum aestivum), Alexa647-labelled. Kind of experiment: wheat germ agglutinin binders on compound microarrays, profiling panel, artefact control for SMM control-protein annotation, biochemical, small-molecule microarray, 635/667 nm fluorescence (AID 1140).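 Also: score merges 667 nm feature emission with signal to noise over triplicate slides.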 To be noted: WGA-A647 binding, 635 nm fluorescence, higher = more signal.
The target in experiment [17] is Luciferin 4-monooxygenase (Photinus pyralis) (UniProt P08659). Kind of experiment: firefly luciferase enzyme inhibitors, primary screen, biochemical, luminescence, purified enzyme, 2006 set (AID 1141).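 Also: cell-free assay with purified firefly luciferase at 100 ng per well in PBS; test concentration not given here.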 Particulars: SteadyGlo luminescence, 30 min, higher = more signal, called active from +8 up or from −8 down.
Luciferin 4-monooxygenase (Photinus pyralis), sequence (P08659 whole entry, looked up): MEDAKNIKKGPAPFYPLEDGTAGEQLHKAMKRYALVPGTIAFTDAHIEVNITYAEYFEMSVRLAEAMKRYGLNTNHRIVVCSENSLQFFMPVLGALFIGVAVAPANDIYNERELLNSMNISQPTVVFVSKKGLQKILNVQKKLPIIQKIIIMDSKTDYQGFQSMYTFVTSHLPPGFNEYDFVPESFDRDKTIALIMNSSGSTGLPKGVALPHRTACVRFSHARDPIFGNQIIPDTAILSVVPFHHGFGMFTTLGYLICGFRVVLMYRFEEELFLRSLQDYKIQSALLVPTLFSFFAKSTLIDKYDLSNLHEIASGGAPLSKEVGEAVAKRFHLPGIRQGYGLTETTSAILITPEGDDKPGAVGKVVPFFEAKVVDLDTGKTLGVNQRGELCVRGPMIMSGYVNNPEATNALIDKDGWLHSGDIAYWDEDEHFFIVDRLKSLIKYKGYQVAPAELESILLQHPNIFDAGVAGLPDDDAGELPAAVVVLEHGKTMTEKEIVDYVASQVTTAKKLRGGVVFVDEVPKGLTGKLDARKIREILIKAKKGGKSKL

Calls of active or inactive are those of the source.

Concanavalin-A (Canavalia ensiformis), sequence (P02866 whole entry, looked up): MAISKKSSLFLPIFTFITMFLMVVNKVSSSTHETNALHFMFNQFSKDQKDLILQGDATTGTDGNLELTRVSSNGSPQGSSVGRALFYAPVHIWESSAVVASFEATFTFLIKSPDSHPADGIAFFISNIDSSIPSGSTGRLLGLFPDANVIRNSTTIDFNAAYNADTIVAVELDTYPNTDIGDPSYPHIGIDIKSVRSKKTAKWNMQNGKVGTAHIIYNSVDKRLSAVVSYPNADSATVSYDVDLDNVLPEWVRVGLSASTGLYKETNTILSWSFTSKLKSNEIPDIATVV
Albumin (Bos taurus), sequence (P02769 whole entry, looked up): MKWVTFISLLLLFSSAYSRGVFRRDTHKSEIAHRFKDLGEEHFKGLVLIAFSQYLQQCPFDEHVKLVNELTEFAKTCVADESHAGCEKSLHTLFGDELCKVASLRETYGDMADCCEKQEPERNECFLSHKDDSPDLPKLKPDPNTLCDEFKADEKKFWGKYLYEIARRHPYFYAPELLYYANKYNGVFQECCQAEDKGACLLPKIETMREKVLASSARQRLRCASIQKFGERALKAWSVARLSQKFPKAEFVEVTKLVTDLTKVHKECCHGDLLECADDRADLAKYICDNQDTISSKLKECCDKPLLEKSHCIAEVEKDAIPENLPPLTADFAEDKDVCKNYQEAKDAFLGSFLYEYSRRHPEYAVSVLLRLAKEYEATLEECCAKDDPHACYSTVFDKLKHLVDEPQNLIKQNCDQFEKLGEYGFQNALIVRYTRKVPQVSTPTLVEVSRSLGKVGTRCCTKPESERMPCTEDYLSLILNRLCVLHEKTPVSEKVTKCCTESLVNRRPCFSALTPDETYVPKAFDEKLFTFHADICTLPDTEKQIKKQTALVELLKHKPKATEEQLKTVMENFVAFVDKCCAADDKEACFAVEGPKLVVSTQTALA

As for `CCOC(=O)C[C@H]1[C@H](OC(=O)c2ccc(-c3ccccc3)cc2)[C@@H](NC(=O)c2ccccc2)c2cc(OCCCO)ccc2N1C(=O)Cc1ccc(OC)cc1`, the composite z-score in the experiment with Albumin (Bos taurus) was 0.372; in experiment [2], -0.0077; in [3], -0.0664; in experiment [4], -0.0275; in [5], 0.368; in experiment [6] it was 0.311. In addition, the composite z-score in the experiment with Sam68 (KHDRBS1) was -0.254; in [7], -0.399; in experiment [8] it was -0.769; in experiment [9], -0.913; in [10], -0.509; in experiment [11], -0.355. Also, the composite z-score in [12] is -0.264; in [13], -0.434; in experiment [14], 0.1; in the experiment on Lefty1, -0.336; in [16], -0.126. The composite Z-score in [1] is -0.316 (inactive). Moreover, the z-score in experiment [15] is 1.45; in experiment [17] it was -0.938 (inactive).

`CCCNC(=O)[C@@]1(Sc2ccc(C)cc2)CC(=O)N(Cc2ccccc2C(F)(F)F)[C@@H]1c1ccc(CO)cc1I`: the composite z-score with Albumin (Bos taurus) was 0.31; in experiment [2], 0.0696; in [3], -0.123; in experiment [4], 0.624; in experiment [5], 1.82; in experiment [6] it was 0.116. In addition, the composite z-score with Sam68 (KHDRBS1) was 1.29; in [7], 0.315; in [8], 0.435; in [9], -0.132; in [10], 0.934; in experiment [11] it was 0.0382. The composite z-score in [12] stood at 0.956; in experiment [13] it was 1.36; in experiment [14] it was 0.76; in the experiment with Lefty1, 0.849; in [16], 0.28. For the same compound, the composite Z-score in [1] is 0.222 (inactive). For the same compound, the z-score in experiment [15] was -0.722; in experiment [17] it was 0.262 (inactive).

As for `C=CCC(OC(C)=O)[C@@H]1[C@@H](N(Cc2ccc(-c3ccccc3)cc2)C(=O)Cc2ccc(F)cc2)c2cc(OCCCO)ccc2N1C(=O)c1ccc2ccccc2c1` (stereo not given in full), the composite z-score with Albumin (Bos taurus) was -0.153; in experiment [2], 0.119; in experiment [3], 0.0251; in experiment [4], 0.0176; in experiment [5], 0.361; in [6], 0.225. The composite z-score with Sam68 (KHDRBS1) was 0.112; in experiment [7] it was -0.132; in experiment [8] it was -1.04; in experiment [9], -0.264; in [10] it was -0.0066; in [11], 0.16. In addition, the composite z-score in experiment [12] was -0.163; in experiment [13], 0.296; in experiment [14], 0.288; with Lefty1, 0.125; in experiment [16], -0.117. For the same compound, in [1], the composite Z-score is -0.301 (inactive). The z-score was 1.73 in [15] and -0.87 (inactive) in [17].

On to `COC(=O)[C@@]1(Cc2ccccc2)[C@H]2c3cc(C(=O)N(C)C)n(Cc4ccc(OC)c(OC)c4)c3C[C@H]2CN1C(=O)c1ccccc1`, for which the composite z-score turned out to be 0.864 with Albumin (Bos taurus); 0.775 in experiment [2]; 0.318 in [3]; 0.467 in experiment [4]; 3.07 in experiment [5]; 0.463 in experiment [6]. The composite z-score with Sam68 (KHDRBS1) was 1.29; in [7], -0.78; in experiment [8] it was 0.829; in experiment [9] it was 1.81; in experiment [10] it was 1.27; in experiment [11] it was 0.561. Besides, the composite z-score in experiment [12] was 1.01; in experiment [13] it was 0.385; in experiment [14], -0.588; in the experiment with Lefty1 it was 0.0922; in experiment [16], 0.995. Moreover, the composite Z-score in [1] is 0.0388 (inactive). Further, the z-score in experiment [15] is 0.134; in [17], 1.29 (inactive).

In the case of `CCCCC(=C=CC[C@H](O)c1cccc(OCCO)c1)C[C@H](O)c1ccccn1`, the composite z-score was 0.424 with Albumin (Bos taurus); -0.0014 in experiment [2]; -0.153 in experiment [3]; 0.693 in experiment [4]; -0.0434 in experiment [5]; -0.165 in experiment [6]. For the same compound, the composite z-score was -0.15 in the experiment on Sam68 (KHDRBS1); 0.23 in experiment [7]; 0.503 in experiment [8]; 0.536 in [9]; -0.0708 in [10]; -0.0538 in [11]. Besides, the composite z-score stood at 0.538 in experiment [12]; 0.346 in experiment [13]; 0.257 in [14]; 0.38 in the experiment on Lefty1; 0.0704 in experiment [16]. Moreover, the composite Z-score in experiment [1] was 0.152 (inactive). Further, the values for the z-score in [15] and in [17] were 0.782 and -0.167 (inactive), respectively.

As to `CO[C@H]1O[C@H](CO)[C@@H](OC(=O)Nc2cccc(F)c2)[C@H](OC(=O)Nc2ccccc2)[C@H]1OC(=O)Nc1ccccc1`, the composite z-score with Albumin (Bos taurus) is -0.225; in experiment [2] it was 0.146; in experiment [3] it was -0.0664; in experiment [4] it was 0.65; in [5], 1.24; in experiment [6], 0.168. Also, the composite z-score came out at 1.29 with Sam68 (KHDRBS1); 0.323 in [7]; 0.899 in experiment [8]; 2.02 in experiment [9]; 1.29 in experiment [10]; 0.656 in experiment [11]. In addition, the composite z-score in experiment [12] was 0.993; in [13] it was 1.35; in experiment [14] it was 1.12; in the experiment on Lefty1 it was 1.3; in experiment [16] it was 0.662. In experiment [1], the composite Z-score was 0.0063 (inactive). Also, the z-score in experiment [15] was -1.18; in experiment [17], 0.124 (inactive).

These data come from PubChem BioAssay.
